Among the data in ChEMBL document CHEMBL1961873, “Compounds: GSK PKIS; Assays: Nanosyn kinase panel” (2012) are inhibition values, retold here.

In experiment [1] the target is Tyrosine-protein kinase Fyn (Homo sapiens) (UniProt P06241). Particulars: at 1 µM.
The target in experiment [2] is Tyrosine-protein kinase HCK (Homo sapiens) (UniProt P08631). Particulars: at 0.1 µM.
The target is the same in experiment [3]. Particulars: at 1 µM.
Experiment [4] addresses Insulin-like growth factor 1 receptor (Homo sapiens) (UniProt P08069). The note with it: at 0.1 µM.
Experiment [5] has the same target. The note with it: at 1 µM.
Experiment [6] deals with Insulin receptor (Homo sapiens) (UniProt P06213). Particulars: at 0.1 µM.
Experiment [7] shares this target. The note with it: at 1 µM.
In experiment [8] the target is Insulin receptor-related protein (Homo sapiens) (UniProt P14616). Particulars: at 0.1 µM.
Chain of Insulin receptor-related protein (Homo sapiens) (P14616 27-742 limits assumed): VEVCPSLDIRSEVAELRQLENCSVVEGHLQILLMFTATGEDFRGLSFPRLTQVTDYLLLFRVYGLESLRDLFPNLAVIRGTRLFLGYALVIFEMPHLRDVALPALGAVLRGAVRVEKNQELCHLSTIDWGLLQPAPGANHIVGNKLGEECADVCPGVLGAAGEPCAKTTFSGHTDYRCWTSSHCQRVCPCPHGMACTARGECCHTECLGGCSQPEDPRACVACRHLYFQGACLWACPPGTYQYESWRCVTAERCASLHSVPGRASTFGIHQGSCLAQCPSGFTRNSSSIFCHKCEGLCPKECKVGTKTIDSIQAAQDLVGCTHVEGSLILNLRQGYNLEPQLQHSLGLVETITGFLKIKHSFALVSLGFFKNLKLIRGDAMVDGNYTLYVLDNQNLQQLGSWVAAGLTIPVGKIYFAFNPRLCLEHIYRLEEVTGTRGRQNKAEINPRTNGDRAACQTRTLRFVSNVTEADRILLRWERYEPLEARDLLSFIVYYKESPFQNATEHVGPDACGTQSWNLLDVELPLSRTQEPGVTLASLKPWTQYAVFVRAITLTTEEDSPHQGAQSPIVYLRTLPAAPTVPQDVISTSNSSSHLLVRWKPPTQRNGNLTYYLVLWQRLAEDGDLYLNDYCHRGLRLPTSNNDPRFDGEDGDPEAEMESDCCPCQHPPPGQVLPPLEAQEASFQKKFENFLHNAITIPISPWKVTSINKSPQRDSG
Chain of Insulin receptor-related protein (Homo sapiens) (P14616 747-1297 limits assumed): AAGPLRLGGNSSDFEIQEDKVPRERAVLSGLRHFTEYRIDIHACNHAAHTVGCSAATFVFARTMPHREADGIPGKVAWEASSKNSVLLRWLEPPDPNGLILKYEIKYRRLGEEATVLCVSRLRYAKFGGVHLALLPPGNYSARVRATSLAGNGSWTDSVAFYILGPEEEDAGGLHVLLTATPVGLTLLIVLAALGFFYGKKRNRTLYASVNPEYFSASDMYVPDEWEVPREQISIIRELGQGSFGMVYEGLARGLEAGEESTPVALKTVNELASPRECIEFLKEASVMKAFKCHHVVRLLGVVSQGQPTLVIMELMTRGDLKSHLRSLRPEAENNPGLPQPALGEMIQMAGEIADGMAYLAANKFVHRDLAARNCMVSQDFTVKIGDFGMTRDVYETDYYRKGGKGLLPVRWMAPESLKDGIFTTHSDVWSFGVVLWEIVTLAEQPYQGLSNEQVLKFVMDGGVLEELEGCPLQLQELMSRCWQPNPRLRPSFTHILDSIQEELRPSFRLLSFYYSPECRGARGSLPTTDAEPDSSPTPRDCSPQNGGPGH
The target is the same in experiment [9]. Particulars: at 1 µM.
Experiment [10] has as its target T1, Tyrosine-protein kinase ITK/TSK (Homo sapiens) (UniProt Q08881).
T1 sequence (whole entry): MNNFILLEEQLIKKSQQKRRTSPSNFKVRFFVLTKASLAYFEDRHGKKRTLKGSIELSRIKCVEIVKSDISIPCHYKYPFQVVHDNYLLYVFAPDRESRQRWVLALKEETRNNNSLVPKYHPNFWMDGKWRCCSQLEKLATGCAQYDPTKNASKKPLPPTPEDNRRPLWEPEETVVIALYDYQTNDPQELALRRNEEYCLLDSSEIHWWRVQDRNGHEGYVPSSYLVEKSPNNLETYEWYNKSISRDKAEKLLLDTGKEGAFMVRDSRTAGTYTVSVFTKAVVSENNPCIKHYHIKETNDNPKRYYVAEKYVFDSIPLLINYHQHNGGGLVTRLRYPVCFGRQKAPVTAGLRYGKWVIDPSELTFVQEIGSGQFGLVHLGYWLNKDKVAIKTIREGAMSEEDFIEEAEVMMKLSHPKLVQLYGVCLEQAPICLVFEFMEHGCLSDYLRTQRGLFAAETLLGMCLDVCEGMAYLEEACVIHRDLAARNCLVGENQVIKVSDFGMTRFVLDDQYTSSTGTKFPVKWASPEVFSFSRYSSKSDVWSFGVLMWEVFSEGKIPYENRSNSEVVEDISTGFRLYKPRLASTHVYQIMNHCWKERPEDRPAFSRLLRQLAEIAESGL
The note with it: at 0.1 µM.

The target of experiment [11] is T1, Tyrosine-protein kinase ITK/TSK (Homo sapiens). The note with it: at 1 µM.
The target of experiment [12] is Tyrosine-protein kinase JAK1 (Homo sapiens) (UniProt P23458). Particulars: at 0.1 µM.
Chain of Tyrosine-protein kinase JAK1 (Homo sapiens) (P23458 whole entry): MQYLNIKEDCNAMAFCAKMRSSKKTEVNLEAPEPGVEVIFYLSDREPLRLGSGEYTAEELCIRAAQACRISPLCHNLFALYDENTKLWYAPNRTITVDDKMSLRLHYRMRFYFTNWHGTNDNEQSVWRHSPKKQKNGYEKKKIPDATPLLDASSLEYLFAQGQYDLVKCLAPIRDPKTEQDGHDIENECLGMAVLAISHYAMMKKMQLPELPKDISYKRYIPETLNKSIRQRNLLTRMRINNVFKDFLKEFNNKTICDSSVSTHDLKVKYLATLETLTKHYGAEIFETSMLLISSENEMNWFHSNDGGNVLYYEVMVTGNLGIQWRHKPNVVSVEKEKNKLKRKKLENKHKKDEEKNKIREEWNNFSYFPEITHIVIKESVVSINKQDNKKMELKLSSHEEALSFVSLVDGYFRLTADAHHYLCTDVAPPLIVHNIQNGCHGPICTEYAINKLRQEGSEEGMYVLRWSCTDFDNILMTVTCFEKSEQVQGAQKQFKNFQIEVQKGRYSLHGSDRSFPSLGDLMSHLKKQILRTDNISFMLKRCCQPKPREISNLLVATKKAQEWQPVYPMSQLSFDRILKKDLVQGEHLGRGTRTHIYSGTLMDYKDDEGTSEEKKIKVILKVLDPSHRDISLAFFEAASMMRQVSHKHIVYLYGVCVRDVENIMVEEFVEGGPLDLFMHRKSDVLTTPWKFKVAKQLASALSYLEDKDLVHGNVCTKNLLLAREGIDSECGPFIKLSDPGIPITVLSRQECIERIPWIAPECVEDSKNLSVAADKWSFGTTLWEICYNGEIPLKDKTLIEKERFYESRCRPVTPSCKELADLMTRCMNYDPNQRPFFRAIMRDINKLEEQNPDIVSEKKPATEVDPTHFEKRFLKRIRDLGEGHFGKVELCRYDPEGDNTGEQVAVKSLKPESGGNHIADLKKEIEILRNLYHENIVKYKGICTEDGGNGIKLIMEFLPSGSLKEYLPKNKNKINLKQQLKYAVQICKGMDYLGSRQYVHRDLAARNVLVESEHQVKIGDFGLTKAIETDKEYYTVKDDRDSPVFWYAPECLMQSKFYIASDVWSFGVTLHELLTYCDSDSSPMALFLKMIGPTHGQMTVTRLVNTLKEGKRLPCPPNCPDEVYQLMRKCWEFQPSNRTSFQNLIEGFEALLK
Experiment [13] has the same target. Particulars: at 1 µM.
Experiment [14] has as its target Tyrosine-protein kinase JAK2 (Homo sapiens) (UniProt O60674). Particulars: at 0.1 µM.
Experiment [15] has the same target. Particulars: at 1 µM.
In experiment [16] the target is T2, Tyrosine-protein kinase JAK3 (Homo sapiens) (UniProt P52333).
T2 sequence (whole entry): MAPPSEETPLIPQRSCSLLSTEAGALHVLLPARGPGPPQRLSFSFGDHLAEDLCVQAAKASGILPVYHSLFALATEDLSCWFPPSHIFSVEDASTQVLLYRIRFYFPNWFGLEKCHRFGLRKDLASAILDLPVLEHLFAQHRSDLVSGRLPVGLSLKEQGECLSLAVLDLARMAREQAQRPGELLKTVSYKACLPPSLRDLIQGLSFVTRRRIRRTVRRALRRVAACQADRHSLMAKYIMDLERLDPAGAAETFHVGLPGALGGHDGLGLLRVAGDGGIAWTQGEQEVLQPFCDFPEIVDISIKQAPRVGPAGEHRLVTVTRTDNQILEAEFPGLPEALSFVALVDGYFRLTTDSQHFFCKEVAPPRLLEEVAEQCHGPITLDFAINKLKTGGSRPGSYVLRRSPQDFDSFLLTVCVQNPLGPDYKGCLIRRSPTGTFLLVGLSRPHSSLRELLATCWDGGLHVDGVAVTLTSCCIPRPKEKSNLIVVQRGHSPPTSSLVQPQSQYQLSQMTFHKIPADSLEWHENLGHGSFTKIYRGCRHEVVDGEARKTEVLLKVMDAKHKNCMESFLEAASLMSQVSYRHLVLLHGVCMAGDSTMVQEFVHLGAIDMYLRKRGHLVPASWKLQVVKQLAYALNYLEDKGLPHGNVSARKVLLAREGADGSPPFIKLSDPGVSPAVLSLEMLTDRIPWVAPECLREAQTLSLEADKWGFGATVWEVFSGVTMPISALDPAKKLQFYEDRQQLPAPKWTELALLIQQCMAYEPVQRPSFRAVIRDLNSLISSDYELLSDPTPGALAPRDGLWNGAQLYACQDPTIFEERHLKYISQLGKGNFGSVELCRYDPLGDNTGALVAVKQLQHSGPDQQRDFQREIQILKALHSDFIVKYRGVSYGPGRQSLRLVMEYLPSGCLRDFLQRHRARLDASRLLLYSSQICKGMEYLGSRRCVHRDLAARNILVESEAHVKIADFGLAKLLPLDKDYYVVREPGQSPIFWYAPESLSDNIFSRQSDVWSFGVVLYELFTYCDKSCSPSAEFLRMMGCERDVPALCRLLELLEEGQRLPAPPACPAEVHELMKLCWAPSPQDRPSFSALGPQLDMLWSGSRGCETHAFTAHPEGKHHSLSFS
The note with it: at 0.1 µM.

Experiment [17] concerns the target T2, Tyrosine-protein kinase JAK3 (Homo sapiens). The note with it: at 1 µM.
In experiment [18] the target is Vascular endothelial growth factor receptor 2 (Homo sapiens) (UniProt P35968). The note with it: at 0.1 µM.
Experiment [19] shares this target. The note with it: at 1 µM.
In experiment [20] the target is Mast/stem cell growth factor receptor Kit (Homo sapiens) (UniProt P10721). Particulars: at 0.1 µM.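 Note: values are mean inhibition of KIT, from the GSK PKIS dataset.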
Chain of Mast/stem cell growth factor receptor Kit (Homo sapiens) (P10721 whole entry): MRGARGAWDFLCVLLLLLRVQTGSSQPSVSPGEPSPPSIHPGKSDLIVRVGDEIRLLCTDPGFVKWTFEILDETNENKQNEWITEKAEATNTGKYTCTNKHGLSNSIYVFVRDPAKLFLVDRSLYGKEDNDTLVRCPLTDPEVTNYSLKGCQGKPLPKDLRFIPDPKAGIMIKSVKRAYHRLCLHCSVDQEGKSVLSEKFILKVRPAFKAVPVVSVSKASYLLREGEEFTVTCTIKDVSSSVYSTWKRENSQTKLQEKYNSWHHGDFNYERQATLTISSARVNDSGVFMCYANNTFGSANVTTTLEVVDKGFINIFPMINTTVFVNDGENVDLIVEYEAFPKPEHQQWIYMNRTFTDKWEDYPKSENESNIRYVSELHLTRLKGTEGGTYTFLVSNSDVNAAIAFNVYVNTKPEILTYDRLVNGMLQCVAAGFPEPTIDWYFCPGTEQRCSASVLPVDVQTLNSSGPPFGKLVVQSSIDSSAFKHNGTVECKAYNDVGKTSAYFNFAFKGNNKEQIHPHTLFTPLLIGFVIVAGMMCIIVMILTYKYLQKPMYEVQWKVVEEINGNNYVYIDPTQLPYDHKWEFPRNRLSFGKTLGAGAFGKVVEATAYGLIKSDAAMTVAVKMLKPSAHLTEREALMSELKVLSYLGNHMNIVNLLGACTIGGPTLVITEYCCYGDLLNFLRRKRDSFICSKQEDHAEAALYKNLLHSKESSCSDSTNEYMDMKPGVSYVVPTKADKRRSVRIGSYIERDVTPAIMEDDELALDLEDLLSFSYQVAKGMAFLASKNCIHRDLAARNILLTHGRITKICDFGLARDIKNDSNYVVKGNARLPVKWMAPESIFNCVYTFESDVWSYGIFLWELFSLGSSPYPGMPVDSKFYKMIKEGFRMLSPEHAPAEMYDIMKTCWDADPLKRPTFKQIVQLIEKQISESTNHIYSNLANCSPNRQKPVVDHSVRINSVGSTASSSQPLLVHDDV

The structures appear in SMILES notation.

Chain of Tyrosine-protein kinase JAK2 (Homo sapiens) (O60674 whole entry): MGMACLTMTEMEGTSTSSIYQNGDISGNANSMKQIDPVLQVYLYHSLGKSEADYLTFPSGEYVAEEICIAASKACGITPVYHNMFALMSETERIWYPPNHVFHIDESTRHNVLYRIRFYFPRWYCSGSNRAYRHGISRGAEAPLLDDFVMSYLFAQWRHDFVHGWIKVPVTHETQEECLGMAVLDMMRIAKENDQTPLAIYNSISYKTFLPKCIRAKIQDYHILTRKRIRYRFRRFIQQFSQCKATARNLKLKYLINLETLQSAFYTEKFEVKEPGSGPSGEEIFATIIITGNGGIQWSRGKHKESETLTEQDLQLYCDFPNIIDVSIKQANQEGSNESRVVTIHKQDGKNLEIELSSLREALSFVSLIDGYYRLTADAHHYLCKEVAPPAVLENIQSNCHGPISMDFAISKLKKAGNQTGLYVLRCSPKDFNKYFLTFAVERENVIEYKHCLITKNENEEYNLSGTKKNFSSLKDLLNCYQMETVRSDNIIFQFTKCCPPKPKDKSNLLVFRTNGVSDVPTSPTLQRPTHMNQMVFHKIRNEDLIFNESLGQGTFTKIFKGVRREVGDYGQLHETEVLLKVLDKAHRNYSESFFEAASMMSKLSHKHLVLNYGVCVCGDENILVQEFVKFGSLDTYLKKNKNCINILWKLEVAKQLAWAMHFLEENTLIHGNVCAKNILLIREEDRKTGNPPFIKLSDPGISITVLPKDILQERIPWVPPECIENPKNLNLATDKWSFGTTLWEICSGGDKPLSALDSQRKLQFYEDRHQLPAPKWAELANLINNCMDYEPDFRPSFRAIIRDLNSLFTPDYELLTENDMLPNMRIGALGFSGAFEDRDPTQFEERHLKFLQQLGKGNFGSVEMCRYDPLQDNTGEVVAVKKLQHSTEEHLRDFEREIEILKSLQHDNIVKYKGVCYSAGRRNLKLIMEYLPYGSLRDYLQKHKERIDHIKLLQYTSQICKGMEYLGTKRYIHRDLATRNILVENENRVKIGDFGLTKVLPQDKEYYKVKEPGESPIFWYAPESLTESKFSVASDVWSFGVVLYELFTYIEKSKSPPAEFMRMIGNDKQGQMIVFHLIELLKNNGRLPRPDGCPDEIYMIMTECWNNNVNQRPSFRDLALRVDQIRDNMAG
Chain of Tyrosine-protein kinase HCK (Homo sapiens) (P08631 2-526 limits assumed): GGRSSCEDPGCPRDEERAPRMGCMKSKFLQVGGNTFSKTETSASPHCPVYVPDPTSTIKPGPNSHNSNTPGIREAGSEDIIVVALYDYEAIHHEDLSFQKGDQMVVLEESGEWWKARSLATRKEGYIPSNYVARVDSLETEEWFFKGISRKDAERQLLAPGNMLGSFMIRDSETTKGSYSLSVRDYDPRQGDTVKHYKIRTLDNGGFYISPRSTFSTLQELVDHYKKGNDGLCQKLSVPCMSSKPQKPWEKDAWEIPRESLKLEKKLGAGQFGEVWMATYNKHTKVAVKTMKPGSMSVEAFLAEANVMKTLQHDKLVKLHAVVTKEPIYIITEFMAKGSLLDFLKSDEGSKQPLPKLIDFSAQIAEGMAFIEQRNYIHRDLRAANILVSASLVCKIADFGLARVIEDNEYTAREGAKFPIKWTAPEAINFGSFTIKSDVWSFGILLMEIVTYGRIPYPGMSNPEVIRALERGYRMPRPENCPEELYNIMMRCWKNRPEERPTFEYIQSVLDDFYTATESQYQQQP

On to `O=C1NC(=O)C(c2cccc(Cl)c2)=C1Nc1ccc(O)c(Cl)c1`, for which the inhibition in [1] is 2.24%; in [2] it was 1.14%; in experiment [3] it was 3.34%; in experiment [4] it was -1.68%; in experiment [5], 2.43%; in experiment [6], 4.11%. For the same compound, the inhibition in [7] is 6.7%; in experiment [8], 1.1%; in experiment [9] it was 0.03%; in experiment [10], 0.25%; in experiment [11], 1.28%; in experiment [12], 2.54%. Further, the inhibition stood at 7.81% in [13]; 0.65% in [14]; 2.24% in [15]; 3.49% in experiment [16]; 51.4% in experiment [17]; 3.41% in experiment [18]. In addition, the results for the inhibition in experiment [19] and in [20] were 20.1% and -3.91%, respectively.
On to `CC(=O)Nc1cccc(C#Cc2cncnc2Nc2ccc(OCc3cccc(F)c3)c(Cl)c2)n1`, for which the inhibition in experiment [1] was 2.69%; in [2], -0.02%; in experiment [3], 2.4%; in [4] it was -4.35%; in experiment [5], -3.59%; in experiment [6] it was -4.01%. The inhibition in experiment [7] was -3.08%; in [8], -1.19%; in experiment [9], 0%; in experiment [10], -0.1%; in experiment [11], 0.33%; in experiment [12], 3.25%. Besides, the inhibition is 14.8% in experiment [13]; -1.97% in [14]; -0.27% in experiment [15]; 2.07% in experiment [16]; 2.66% in experiment [17]; -2.26% in [18]. For the same compound, the figures for the inhibition in experiment [19] and in [20] were 2.74% and -0.74%, respectively.
As to `COc1ccccc1Nc1ncc(-c2ccccc2)o1`, the inhibition is 8.38% in experiment [1]; 9.81% in [2]; 13.3% in [3]; -0.7% in [4]; 1.64% in experiment [5]; 1.17% in experiment [6]. Further, the inhibition in [7] was found to be 3.48%; in experiment [8] it was 3.09%; in experiment [9] it was 3.73%; in [10] it was 0.73%; in [11], 3.07%; in [12], 4.14%. The inhibition in experiment [13] was 5.2%; in [14] it was 0.56%; in experiment [15], -0.51%; in experiment [16], -3.6%; in experiment [17], -1.96%; in experiment [18], 10.6%. In addition, the inhibition in [19] came to 19.2%; in [20], 78.2%.
As for `CCn1c(-c2nonc2N)nc2ccncc21`, the inhibition in experiment [1] was -0.65%; in experiment [2] it was 3.79%; in experiment [3] it was 3.12%; in [4], -0.2%; in [5] it was 1.25%; in experiment [6], 3.48%. Besides, the inhibition in experiment [7] is 5.38%; in [8], -0.17%; in experiment [9] it was -0.42%; in [10], 0.26%; in experiment [11], 0.76%; in experiment [12] it was 1.34%. Besides, the inhibition in experiment [13] is 6.51%; in [14] it was 0.33%; in experiment [15] it was 0.91%; in [16], -1.14%; in experiment [17], 2.73%; in [18], 1.87%. Further, the inhibition was 2.46% in [19] and -0.66% in [20].
`CCN1CCC(CC(=O)Nc2n[nH]c3nc(-c4cccs4)c(Br)cc23)CC1`: the inhibition in [1] was -1.4%; in [2] it was -0.44%; in [3], 0.93%; in experiment [4], -1.09%; in experiment [5], 1.31%; in [6], -0.61%. In addition, the inhibition is -1.43% in [7]; -2.33% in [8]; 0.01% in experiment [9]; -0.21% in [10]; 0.48% in experiment [11]; -7.81% in experiment [12]. Further, the inhibition in experiment [13] is -3.93%; in experiment [14], -1.09%; in experiment [15] it was -2.38%; in experiment [16], 0.48%; in experiment [17], 2.19%; in experiment [18] it was 1.49%. In addition, the results for the inhibition in [19] and in experiment [20] were 15.5% and -4.07%, respectively.
As to `CCn1c(-c2nonc2N)nc2cncc(C(=O)N3CC[C@H](N)C3)c21`, the inhibition in experiment [1] stood at 2.85%; in experiment [2], 6.43%; in [3] it was 9.69%; in [4] it was 4.59%; in experiment [5], 6%; in [6], 4.27%. Besides, the inhibition in experiment [7] is 6.06%; in [8] it was 0.81%; in [9] it was 1.96%; in experiment [10], 0.55%; in experiment [11], 1.18%; in experiment [12], -1.1%. Also, the inhibition was 22.4% in [13]; 0.61% in experiment [14]; 1.25% in [15]; -0.95% in experiment [16]; -0.29% in [17]; 7.05% in [18]. In addition, the inhibition in [19] stood at 15.8%; in [20], 5.39%.

As a reminder, the inhibition is the drop in the measured response relative to a control, in per cent.
